# Shown are actives, neighbours in structure and some others; about 2.7% of the full set was active somewhere.
# 12-LOX inh = ALOX12 (human) lipoxygenase inhibition. P18054. purified 12hLO, xylenol orange hydroperoxide absorbance. Potency, µM (titrated, usually from 108 µM), hits mostly inhibitors. 580,000 tested, 1.1% active. AID 1671190
# Target sequence (P18054 whole entry, looked up): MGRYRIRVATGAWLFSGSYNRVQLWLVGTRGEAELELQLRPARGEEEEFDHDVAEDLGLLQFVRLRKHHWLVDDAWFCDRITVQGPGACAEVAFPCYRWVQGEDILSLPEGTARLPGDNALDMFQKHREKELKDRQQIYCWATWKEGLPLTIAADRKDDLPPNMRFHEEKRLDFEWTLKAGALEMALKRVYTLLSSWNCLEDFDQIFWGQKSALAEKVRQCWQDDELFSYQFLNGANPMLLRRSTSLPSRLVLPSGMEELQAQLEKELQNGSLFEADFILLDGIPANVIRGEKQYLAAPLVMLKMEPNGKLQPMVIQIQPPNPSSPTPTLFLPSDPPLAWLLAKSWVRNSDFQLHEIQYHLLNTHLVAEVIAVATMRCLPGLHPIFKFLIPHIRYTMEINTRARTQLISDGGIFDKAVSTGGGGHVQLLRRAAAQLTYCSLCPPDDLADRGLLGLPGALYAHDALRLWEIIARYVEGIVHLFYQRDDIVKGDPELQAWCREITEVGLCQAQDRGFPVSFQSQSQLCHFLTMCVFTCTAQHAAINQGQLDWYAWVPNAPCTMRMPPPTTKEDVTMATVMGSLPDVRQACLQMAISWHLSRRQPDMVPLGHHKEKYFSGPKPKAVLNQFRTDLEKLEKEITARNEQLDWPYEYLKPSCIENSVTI
#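 Purified human 12hLO at 150 nM in 25 mM Hepes, 0.01% Triton X-100, pH 7.0, preincubated 15 min at room temperature with compound. Reaction started with 40 uM arachidonic acid, 30 min at room temperature. Hydroperoxide measured by Fe-xylenol orange, 573/405 nm absorbance ratio.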
# HepG2 viability = kills HepG2 cells in TGF-b inhibitor counter-screen | AID 588856 | HepG2 CAGA-GFP viability, ATP luminescence, 18 h | 410,000 tested, 0.76% active | Potency, µM (top dose mostly 46.1 µM), actives largely listed as cytotoxic
#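 CellTiter-Glo luminescence gave cytotoxicity after 18 hours at 37 degrees C. The cells were HepG2 CAGA-GFP in 1% FBS DMEM, stimulated with 500 pg/mL TGF-beta after compound addition. %Activity was normalised to no-cell wells (complete cell-killing) and DMSO (no toxicity), and curves were fitted and classified.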
# ATXN2 expr inh = ATXN2 expression inhibition | AID 1745845 | 360,000 tested, 0.72% active | Potency, µM (highest dose often 57 µM), usual class: inhibitors | HEK-293 ATXN2-luciferase reporter, luminescence, 24 h; further: nearly all actives have a fitted effect of over 55% in size
#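 ATXN2-luciferase reporter cells (luciferase flanked by upstream and downstream ATXN2 gene portions) were treated 24 h at 37 °C with compounds at up to 57 uM. SteadyGlo luminescence gave expression; GF-AFC fluorescence gave viability.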
# TGFb SMAD3 inh = TGF-b pathway inhibition; HepG2 CAGA-GFP TGF-b/SMAD3 reporter, GFP fluorescence, 18 h; TGF-beta stimulated, 500 pg/mL final; Potency, µM (top dose mostly 46.1 µM), actives largely listed as inhibitors; 410,000 tested, 1.2% active; AID 588855; further: nearly all actives have a fitted effect of over 65% in size
#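 Inhibition of TGF-beta-driven CAGA-GFP reporter expression in HEPG2 cells is measured by cellular GFP fluorescence after 18 h stimulation with 500 pg/mL recombinant TGF-beta in 1% FBS medium at 37 degrees C.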
# S2 tox = viability counter-screen for ATXN expression inhibitors; 400,000 tested, 0.49% active; S2 cells (HEK-293 line with an ATXN2-luciferase reporter) viability, CellTiter-Fluor protease fluorescence, 24 h; Potency, µM (doses to about 56.7 µM), most hits filed as cytotoxic; further: nearly all actives have a fitted effect of over 40% in size
# A number is an active result; – = inactive; ? = inconclusive; · = no result given; [ ] = dose if it differs, or a comment. The call rests on the fitted dose curve; in most records, active means well fitted curve in the direction sought with a large enough effect; inconclusive means small, poorly fitted or top-dose-only effect, or another doubt; inactive means no such curve, though single readings can be large; an effect the other way counts as inactive or inconclusive.
SMILES,12-LOX inh,HepG2 viability,ATXN2 expr inh,TGFb SMAD3 inh,S2 tox
CC(C)(C)OC(=O)N1CCC(c2c(C(=O)NCCN3CCC(Cc4ccccc4)CC3)cnn2-c2cccc(Cl)c2)CC1,?,7.1µM,·,?,·
O=C(COc1ncnc2ccc(Br)cc12)Nc1ccccc1,–,·,·,·,·
Cc1ccc2nc(-c3ccc(F)cc3)c(Cc3cccc(F)c3)n2c1,–,·,·,·,·
CC(=O)c1sc(NC(C)C)c(C#N)c1N,17.8µM,·,·,·,·
CCOc1ccccc1OCC1CNCCO1 (configuration not stated),–[22.9 µM],·,–,·,–
O=C(Cc1ccc2ccccc2c1)Nc1cccc2ncccc12,–,·,·,·,·
CC(C)C[C@H](NC(=O)CNC(=O)c1cc(Cl)ccc1Cl)B1OC(=O)CC(CC(=O)O)(C(=O)O)O1 (some centres not stated),?,·,0.22µM,·,·
Cc1cccc(-c2nc(Nc3ccc(N4CCOCC4)cc3)c3ccccc3n2)c1,–,–,–,–,?
COc1ccc2c(Sc3ccc(Cl)cc3)c(C(=O)NCCCN3CCCCC3)[nH]c2c1,?,16µM,25µM,?,·
Cc1ccc(NC2=C(NCCO)C(=O)c3ccccc3C2=O)cc1,?,–,–,?,–
O=C(Cn1ncc2ccccc2c1=O)Nc1ccc(F)c(F)c1F,–,·,·,·,·
Brc1ccc(-c2nc3ccccc3s2)s1,–,–,–,–,–
COc1ccc(C(=O)N2CCC3(CC2)NC(=O)N(c2cccc(F)c2)N3)cc1F,2µM,·,·,·,·
O=C1NCCCCCCN(C(=O)c2cccnc2)[C@H]2C[C@H](C(=O)N3CCc4ccccc4C3)C[C@@H]12,–,·,·,·,·
O=C(O)c1ccc2cc(-c3ccc(O)c(C45CC6CC(CC(C6)C4)C5)c3)ccc2c1,–,·,1.9µM,·,·
NC(=O)C1CCN(C2=C(Cl)C(=O)c3ccccc3C2=O)CC1,–,7.1µM,?,?,?
O=C(c1ccccc1F)N1N=C(c2ccsc2)CC1c1ccc2nccnc2c1 (configuration not stated),–,·,·,·,·
O=C(c1ccc(Cl)cc1Cl)N(CCS(=O)(=O)N1CCCCC1)Cc1cccnc1,0.501µM,·,·,·,·
COc1ccc(-c2cn(-c3ccc(C)c(C)c3)c(=S)[nH]2)cc1OC,28µM,–,–,–,–
Cc1c(C(=O)Nc2nccs2)sc2nc(-c3cccs3)cc(C(F)(F)F)c12,–,–,25µM,–,?
CN1CCCCCCN(C(=O)c2ccc3ncccc3c2)[C@H]2CCC[C@H]2C1=O,–,·,·,·,·
C/C(=N\Nc1ncnc2sc(C)c(C)c12)c1ccccn1,?,–,0.28µM,–,?
COc1ccc(C2C(C(=O)OCC3CCCO3)=C(C)NC3=C2C(=O)CC(c2ccco2)C3)cc1O (configuration not stated),8.9µM,–,–,–,–
Cc1cc(C)c(C(=O)Nc2ccc3c(c2)OCCO3)c(C)c1,–,–,·,–,–
Cc1ccccc1-c1cc2nc(Nc3ccc(F)cc3)n(C)c(=O)c2s1,?,–,–,?,–
SMILES,12-LOX inh,HepG2 viability,ATXN2 expr inh,TGFb SMAD3 inh,S2 tox
CCN(CC)Cc1ccc2c(c1)CN(C(=O)COc1ccc(C)cc1)CCO2,–,·,·,·,·
O=C(c1ccccc1F)N1CCC2CC1c1cc(-c3ccc4c(c3)OCO4)ccc12 (configuration not stated),–,–,–,?,–
S=C(NCCCN1CCOCC1)NN=C1c2ccccc2-c2ccccc21,45µM,–,·,?,?
O=C(O)c1ccccc1C(=O)Nc1ccc(Oc2cccc3ccccc23)cc1,–,–,1.6µM,–,–
O=C(/C=C/c1ccco1)Nc1sc2c(c1C(=O)O)CCC2,?,–,–,–,–
CN(C1=C(N2CCOCC2)C(=O)c2ccccc2C1=O)c1ccccc1,–,–,–,10µM,?
NS(=O)(=O)c1ccc(NCc2c(F)cccc2Cl)cc1,–,–,–,–,–
O=C(O)COc1ccc(/C=N/n2c(COc3ccccc3)nc3ccccc3c2=O)cc1,–,–,–,?,–
COc1ccc(NC(=O)O[C@@H]2CO[C@H]3[C@@H]2OC[C@@H]3NC(=S)NC2CCCCC2)cc1,–,·,·,·,·
O=C(CNCc1ccc(Cl)cc1)N1CCc2ccccc2C1,32µM,–,–,–,–
O=C(C[C@H]1C/C=C\C[C@H](NC(=O)OCC2c3ccccc3-c3ccccc32)C(=O)OC[C@H](Cc2ccccc2)NC1=O)N[C@H](CO)Cc1ccccc1,?,13µM,?,?,?
CCOc1ccc(NC(=O)c2nc(S(=O)(=O)Cc3ccccc3F)ncc2Cl)cc1,?,6.3µM,·,3.2µM,·
O=c1c2[nH]c3ccccc3c2ncn1CCC1=CCCCC1,–,–,–,–,–
CCc1ccc(-c2cc(C(F)(F)F)on2)cc1S(=O)(=O)NCc1ccccc1,–,·,·,·,·

# Screening results as filed in PubChem.
